Assay outcomes: PubChem, several laboratories
Sampled rows, rich in hits. Any-hit rate of the full collection: about 2.9%.
SKN-1 inh – inhibitors of C. elegans SKN-1 | C. elegans VP596 Pgst-4::GFP/RFP ratio, acrylamide-induced, 24 h | inhibition, % at 21.8 µM | hit rate 0.49% among 360,000;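 active = interference check ratio from 0.5 to 1.5 plus GFP to RFP signal ratio inhibition reaching or exceeding a fixed threshold, cut at about 30% in these data, passing the limit was not always enough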
NR1D1 modulator – Rev-erb alpha (human) modulation. activity, % at 10 µM. P20393. hit rate 0.79% among 370,000. Rev-erbα–FITC-DNA binding, fluorescence polarization, 90 min;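 active = activity above about 14%, limit read from the data; passing the limit was not always enough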;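 note: 0% = DMSO wells with 35 nM protein and 100% = DMSO wells with 750 nM protein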
Target sequence (P20393 whole entry, looked up): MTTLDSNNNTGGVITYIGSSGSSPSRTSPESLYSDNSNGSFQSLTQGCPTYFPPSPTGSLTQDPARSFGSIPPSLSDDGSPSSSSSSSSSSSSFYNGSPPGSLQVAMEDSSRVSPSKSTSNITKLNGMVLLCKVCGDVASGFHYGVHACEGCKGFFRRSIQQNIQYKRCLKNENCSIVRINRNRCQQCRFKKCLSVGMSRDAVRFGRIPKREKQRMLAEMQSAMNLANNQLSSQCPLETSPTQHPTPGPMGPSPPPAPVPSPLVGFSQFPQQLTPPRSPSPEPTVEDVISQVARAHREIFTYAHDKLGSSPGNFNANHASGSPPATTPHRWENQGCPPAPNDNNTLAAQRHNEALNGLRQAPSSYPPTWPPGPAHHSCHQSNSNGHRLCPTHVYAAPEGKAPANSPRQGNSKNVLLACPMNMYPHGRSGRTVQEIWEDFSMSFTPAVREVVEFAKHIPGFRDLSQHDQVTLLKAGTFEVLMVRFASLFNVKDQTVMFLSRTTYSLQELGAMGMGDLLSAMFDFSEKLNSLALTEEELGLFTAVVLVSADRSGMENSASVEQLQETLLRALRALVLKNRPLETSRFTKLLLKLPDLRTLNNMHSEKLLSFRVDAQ
PG9 binder – small molecules binding HIV-1 gp120 antibody PG9; inhibition, % at 6.7 µM; hit rate 0.43% among 360,000; TR-FRET gp120-PG9 antibody binding; AID 624416; in the data active = inhibition above about 8.5%
EP2 antag – blocks the human prostaglandin E2 receptor EP2; hit rate 0.52% among 260,000; P43116; inhibition, % at 25 µM; AID 1422; C6 glioma cells expressing human EP2, cAMP TR-FRET; cells stimulated with saturating PGE2;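 active = percent inhibition above 40 after rounding to a whole number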;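 note: rat C6 glioma host cells with rolipram phosphodiesterase inhibitor present; the protocol text gives 20 µM as final concentration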
EP2 mod – modulates human prostaglandin E2 receptor EP2 signaling; EP2-expressing cells, cAMP HTRF FRET, PGE2 co-stimulation; P43116; induction, % at 25 µM; hit rate 0.83% among 260,000; AID 940;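 active = compounds whose cAMP rise, as percent of the full-agonist control response, exceeds 60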;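 note: rat C6 glioma line stably carrying human EP2 under a CMV promoter; the protocol text gives 20 µM as final concentration; 100% = response of wells given 1 µM PGE2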
RAM inhibit – inhibitors of the yeast RAM network; hit rate 1.8% among 190,000; S. cerevisiae dse1pr::URA3 reporter, 5-FOA growth OD615, 2 d; analog-sensitive cbk1-as2 kinase mutant strain; AID 868; inhibition, % at 50 µM;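 active = inhibition above a set limit, 3 SD over mean compound inhibition, cut at about 8.4% in these data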;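 note: 0% = DMSO-only wells with no growth and 100% = 10 µM 1-NA-PP1 full growth; inhibition rescues growth on 5-FOA so higher OD means more RAM inhibition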
* hit, by the source's call; . = no result given.

SMILES | SKN-1 inh | NR1D1 modulator | PG9 binder | EP2 antag | EP2 mod | RAM inhibit
O=S(=O)(c1ccccc1)N(CC(O)Cn1c2ccccc2c2ccccc21)c1ccccc1 (configuration not stated) | 20 | 6 | -1 | 4 | 32 | 4
O=C(c1ccccc1)N(Cc1ccccc1)Cc1ccccc1 | 6 | -3 | -1 | . | . | .
Fc1ccccc1C1c2[nH]c3ccccc3c2CCN1Cc1ccoc1 (configuration not stated) | 62 | -2 | -1 | 8 | 64* | 1
CCOc1ccc(S(=O)(=O)N(C)c2ccc(OCC(=O)NCc3ccco3)cc2)cc1 | -12 | -2 | -2 | 7 | -17 | 9.8*
Cc1ccc2nc(-c3ccccc3)c(-c3ccccc3)nc2c1 | -3 | 3 | 0 | 8 | 61* | 7
c1ccc(-c2cc3nccc(-c4ccccn4)n3n2)cc1 | 39* | 0 | -1 | 8 | 24 | 0
COc1cc(/C=N/N(CCO)C2=NS(=O)(=O)c3ccccc32)cc(OC)c1OC | 35* | 3 | 0 | . | . | .
CNC(=O)COC(=O)COc1ccc2c(C)cc(=O)oc2c1 | 2 | 2 | -1 | 7 | -8 | 0
CCC(=O)N(Cc1ccc(C)cc1)Cc1cc2cccc(C)c2[nH]c1=O | . | . | . | 15 | -63 | .
CCC(c1nnnn1C1CCCCC1)N(Cc1cc2cc3c(cc2[nH]c1=O)OCCO3)C1CCCC1 (configuration not stated) | . | . | . | 7 | 16 | .
Cc1nn(C(C)(C)C)c(OC(=O)c2ccc(Br)o2)c1Sc1ccccc1 | -17 | -1 | 0 | 2 | 19 | 11*
COc1cccc(C(=O)N(Cc2nc(-c3cccc(C)c3)no2)C(C)C)c1OC | 4 | 0 | 0 | 7 | 8 | 2
C=CCNc1nc(-c2ccc([N+](=O)[O-])cc2)cs1 | 51* | 8 | -2 | 28 | -52 | 0
Cc1sc2nc(C3CC3)n3c(=O)n(CC(=O)NC4CC4)nc3c2c1C | . | . | . | . | 6 | .
C=CCn1c(SCC(C)=O)nc2c1c(=O)n(C)c(=O)n2C | . | . | . | 9 | -32 | .
CC(C)(C)NC(=O)c1sc2nc3cc4c(cc3cc2c1N)OCCO4 | . | . | . | 19 | -126 | .
Cc1c(C)n(Cc2ccccc2)c2ccc(C(=O)OCCN(C)C)cc12 | 36* | 2 | -1 | 7 | 19 | 0
CCOC(=O)C1=C(CSc2nc(-c3ccccc3)ccc2C#N)OC(N)=C(C#N)C1c1cccnc1 (configuration not stated) | 27 | 0 | 0 | 16 | -5 | 3
COc1cc(OC)cc(-c2nnc(SCC(=O)N3c4ccccc4Sc4ccccc43)o2)c1 | -12 | 0 | -1 | 13 | 61* | .
Cc1ccc(NC(=O)c2ccc(F)cc2F)cc1 | 41* | 4 | 0 | 11 | . | .
COc1ccc([C@@H]2C[C@H](C(=O)Nc3cnn(C(C)C)c3)N(C)S(=O)(=O)N2)cc1 | . | . | . | . | -24 | .
O=C(OCC(=O)N1CCc2ccccc21)c1ccccc1Cl | . | . | . | 7 | -33 | .
O=C(CCN1C(=O)/C(=C\C=C\c2ccccc2)SC1=S)Nc1ccc(C(=O)O)cc1 | 4 | -3 | -2 | . | . | .
CSc1nc(-c2ccccc2F)c(C#N)c(=O)n1C | 5 | -2 | -1 | 7 | 21 | 8.6*
Cn1c(N)c(S(=O)(=O)c2ccc(Br)cc2)c2nc3ccccc3nc21 | -20 | -1 | 3 | 10 | -43 | 9.7*
SMILES | SKN-1 inh | NR1D1 modulator | PG9 binder | EP2 antag | EP2 mod | RAM inhibit
Cc1nn2cc(-c3ccc(Cl)cc3)nc2s1 | 45* | 0 | 0 | 3 | -7 | 2
COc1cccc(NC(=O)CSc2nc3c(c(-c4ccco4)c2C#N)CCCC3)c1 | -4 | -5 | 2 | 10 | 17 | 9.2*
Cc1noc(C)c1COc1ccc(C(=O)OCc2nnc(-c3ccc(Cl)cc3)o2)cc1 | -5 | -7 | 1 | 13 | -57 | 10.0*
c1ccc(SC(Sc2ccccc2)c2ccc3c(c2)OCO3)cc1 | . | . | . | 41* | 27 | .
O=C(CCN1Cc2ccccc2C1=O)NCCN1CCc2ccccc21 | . | . | . | 9 | -81 | .
COC(=O)c1sc(-c2cccs2)cc1NC(=O)/C=C/C(=O)O | -11 | -3 | -11 | 63* | -110 | .
COc1ccccc1CNC(=O)CN1CCC(c2ccc(OC)c(OC)c2)CC1 | . | . | . | 2 | 2 | .
C=C[C@]1(C)C[C@H](OC(=O)CO)[C@]2(C)C3C(=O)CC[C@]3(CC[C@H]2C)[C@H](C)[C@H]1O (some centres not stated) | . | . | . | 56* | -9 | .
O=C(O)CCCCn1c(SCC(=O)Nc2ccccc2C(F)(F)F)nc2ccsc2c1=O | 11 | 1 | 0 | 5 | 42 | 8.7*
CCCCSc1nc(CCC)cc(=O)[nH]1 | -1 | -1 | 0 | 5 | 15 | 0
Nc1cc(-c2cccs2)nn(CC(=O)N2CCN(c3ccc(F)cc3)CC2)c1=O | . | . | . | 12 | -116 | .
Cc1cc(C)c2[nH]c(=O)c(CN(Cc3ccc4c(c3)OCO4)Cc3nnnn3C3CCCC3)cc2c1 | 12 | 0 | -2 | 25 | 49 | 5
CCN(CC)C(=O)N1CCC(Cn2nc(-c3ccccc3)ccc2=O)CC1 | . | . | . | . | 55 | .
COc1ccc(NC(=O)CSc2nc3ccsc3c(=O)n2CCCCCC(=O)O)cc1 | 0 | 1 | 3 | 5 | 32 | 11*
Cn1c2c(c3ccccc31)CCSC2=O | 34 | 0 | 1 | 9 | 6 | 2
COc1ccc(Cl)cc1NC(=S)NCCSc1ccc(C)cc1 | 6 | -4 | 1 | 9 | -27 | 9.4*
CCOC(=O)C1=C(CSc2nc(-c3ccccc3)ccc2C#N)OC(N)=C(C#N)C1c1ccccc1 (configuration not stated) | 37* | 1 | -1 | 8 | 9 | 8.6*
COc1cc(Br)cc(/C=N/N(CCO)C2=NS(=O)(=O)c3ccccc32)c1OC | 6 | 4 | 0 | . | . | .
Cc1cc2nc(SCC(=O)O)[nH]c2cc1C | . | . | . | 9 | -48 | .
N/C(=N\OC(=O)/C=C/c1ccccc1)c1ccccc1 | 36* | 0 | -1 | -3 | -15 | -1
C=CCNC(=O)c1cc2c(=O)n3cc(C)ccc3nc2n(CCN2CCOCC2)c1=N | . | . | . | 7 | -45 | .
CCc1sc(N(C(=O)Cc2ccccc2)c2ccccc2)nc1-c1ccccc1 | 8 | 3 | -1 | 18 | 27 | 11*
CC1CN(c2ncnc3c2c(-c2ccccc2)cn3-c2ccc(F)cc2)CC(C)O1 (configuration not stated) | 13 | 4 | 0 | 2 | 55 | 8.7*
C=CCN(CC=C)Cc1c(O)ccc2c1oc(=O)c1ccccc12 | 8 | 2 | 5 | 41* | . | .
CC1CCN(c2nnc(-c3ccccc3)c3ccccc23)CC1 | 4 | 2 | -2 | 13 | 65* | 0
SMILES | SKN-1 inh | NR1D1 modulator | PG9 binder | EP2 antag | EP2 mod | RAM inhibit
S=C(Nc1ccc2c(c1)Cc1ccccc1-2)Nc1ccc2c(c1)Cc1ccccc1-2 | . | . | . | 55* | -14 | .
CCc1cccc(C)c1NC(=O)c1sc2cc(C)ccc2c1Cl | . | . | . | 20 | 1 | .
CCOC(=O)c1[nH]c2ccc(C)cc2c1NC(=O)CN1CCCCC1 | -1 | 5 | -4 | 11 | -41 | 3
O=C(CSCc1ccc([N+](=O)[O-])cc1)Nc1ccc(S(=O)(=O)N2CCCCCC2)cc1 | -4 | 7 | -1 | 10 | -8 | 10*
O=C(c1ccccc1NS(=O)(=O)c1ccc(Br)cc1)N1CCOCC1 | -3 | 2 | 0 | . | . | .
Fc1ccc(Oc2nnnn2-c2ccccc2)cc1 | 7 | 3 | 0 | 3 | 27 | 0
